The values that follow come from PubChem BioAssay (Tox21).

Assay [1] is described as follows: qHTS assay to identify small molecule agonists of the sonic hedgehog signaling (Shh) pathway (AID 1259368).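 Note: NIH/3T3-derived 3T3Gli1-Luc cells carrying a stable Gli1-driven firefly luciferase reporter; series mostly up to about 92 µM; nearly all actives have a fitted effect of over 15% in size.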 The essentials: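 NIH/3T3-derived 3T3Gli1-Luc cells with stably integrated Gli1-driven firefly luciferase, 2,000 cells/well, compounds added after 4 hr. Incubated 24 hr at 37C, 5% CO2; luminescence read after 30 min with luciferase reagent at room temperature.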

The nature of assay [2]: qHTS assay to identify small molecule agonists of the androgen receptor (AR) signaling pathway in the presence of an antagonist - cell viability counter screen (AID 1259379; active = well fitted curve in the direction sought with a large enough effect in the repeat runs; an effect the other way counts as inactive or inconclusive; note: nearly all actives have a fitted effect of over 25% in size; note: potency is the fitted concentration of half-maximal effect). In short, it runs like this:
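MDA-kb2 cells (MMTV-luciferase, AR/GR), 3,000/well, 5 h attachment, then 3.0 µM nilutamide (final) and compounds at 15 concentrations. Viability by CellTiter-Fluor fluorescence after 16 h at 37 °C, 0% CO2, in the reporter wells.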
In general terms: qHTS replaces the single test concentration by a dilution series.

A short description of assay [3]: qHTS assay to identify small molecule agonists of the estrogen receptor beta (ER-beta) signaling pathway - cell viability counter screen (AID 1259380; active = well fitted curve in the direction sought with a large enough effect in the repeat runs; an effect the other way counts as inactive or inconclusive; note: nearly all actives have a fitted effect of over 30% in size). The essentials: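 ER-beta-UAS-bla HEK293T cells in medium with 2% charcoal-stripped FBS, pre-incubated 6 hr, then treated 16 hr at 37C. Cytotoxicity read in the same wells by CellTiter-Glo luminescence after 30 min at room temperature.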

For assay [4], the target named is Estrogen receptor (Homo sapiens) (UniProt P03372). As to the kind of experiment: qHTS assay to identify small molecule agonists of the estrogen receptor alpha (ER-alpha) signaling pathway in the presence of an antagonist (AID 1259383). Note: top concentration of the series differs between compounds; nearly all actives have a fitted effect of over 15% in size. In short, it runs like this:
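VM7Luc4E2 cells express endogenous full-length ER-alpha with an ERE-luciferase reporter and were hormone-deprived for 5 days. Compounds at 15 concentrations were added with 10.0nM ICI-182,780 for 22hr at 37C. Luminescence was read with ONE-Glo.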

Assay [5] addresses Progesterone receptor (Homo sapiens) (UniProt P06401). As to the kind of experiment: qHTS assay to identify small molecule antagonists of the progesterone receptor (PR) signaling pathway (AID 1346795; active = well fitted inhibition curve with a large enough effect in the signal ratio in the repeat runs, not every such curve was filed as active; the % refers to the signal ratio). In short, it runs like this:
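Inhibition of R5020-induced (1 nM final) beta-lactamase reporter signal in PR-UAS-bla HEK293T cells was scored by FRET fluorescence after overnight (16 hr) compound treatment.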

Assay [6] in a line: qHTS assay to identify small molecule agonists of the progesterone receptor (PR) signaling pathway - cell viability counter screen (AID 1346799). Note: nearly all actives have a fitted effect of over 45% in size. In short, it runs like this:
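Cytotoxicity in PR-bla HEK293T cells: 16 h compound, 37C; CellTiter-Glo added post-FRET read; luminescence after 30 min RT.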

Assay [7] is described as follows: qHTS assay to identify small molecule agonists of the TGF-beta/Smad signaling pathway - cell viability counter screen (AID 1346829; active = well fitted curve in the direction sought with a large enough effect in the repeat runs; an effect the other way counts as inactive or inconclusive; note: top concentration of the series differs between compounds; nearly all actives have a fitted effect of over 45% in size). The essentials:
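CellTiter-Glo luminescence readout; SBE-bla HEK 293T cells, overnight plating, compound 5 hr at 37 C/5% CO2, then bla substrate 2 hr RT, then CellTiter-Glo 30 min RT.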

The nature of assay [8]: qHTS assay to identify small molecule agonists of the TGF-beta/Smad signaling pathway (AID 1346859; active = well fitted activation curve with a large enough effect in the signal ratio in the repeat runs, not every such curve was filed as active; the % refers to the signal ratio; note: series mostly up to about 77 µM). In short, it runs like this: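 Stable Smad binding element-beta-lactamase HEK 293T cells; 5 hr compound exposure at 37 C under 5% CO2; 2 hr room-temperature substrate step; fluorescence excited at 405 nm, collected at 460 nm and 530 nm.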
The target of assay [9] is Estrogen receptor beta (Homo sapiens) (UniProt Q92731). The assay can be described thus: qHTS assay to identify small molecule agonists of the estrogen receptor beta (ER-beta) signaling pathway (AID 1259377; active = well fitted activation curve with a large enough effect in the signal ratio in the repeat runs, not every such curve was filed as active; the % refers to the signal ratio). In short, it runs like this:
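In HEK293T cells bearing a UAS-beta-lactamase reporter under ER-beta control, DMSO-delivered compounds were incubated for 16 hr at 37C. Activity was detected as fluorescence 2 hours after LiveBLAzer B/G FRET substrate addition.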

For assay [10] the target is unchanged. The assay can be described thus: qHTS assay to identify small molecule antagonists of the estrogen receptor beta (ER-beta) signaling pathway (AID 1259378; active = well fitted inhibition curve with a large enough effect in the signal ratio in the repeat runs, not every such curve was filed as active; the % refers to the signal ratio). The essentials:
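Antagonist mode: compounds added to beta-lactamase reporter HEK293T ER-beta-UAS cells stimulated with E2 (1nM final), 16 hr at 37C. LiveBLAzer B/G FRET substrate, 2 hours room temperature, fluorescence read-out.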

Assay [11] in a line: qHTS assay to identify small molecule antagonists of the estrogen receptor beta (ER-beta) signaling pathway - cell viability counter screen (AID 1259382; active = well fitted curve in the direction sought with a large enough effect in the repeat runs; an effect the other way counts as inactive or inconclusive;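 note: HEK293T cells carrying ER-beta-UAS-bla reporter stimulated with estradiol; series mostly up to about 92 µM; nearly all actives have a fitted effect of over 55% in size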). In short, it runs like this:
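ER-beta-UAS-bla HEK293T cells in 2% charcoal-stripped FBS medium, treated with compound plus 1 nM 17-beta-estradiol for 16 h at 37C. Viability read by CellTiter-Glo luminescence after 30 min at room temperature in the same wells.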

The nature of assay [12]: qHTS assay to identify small molecule agonists or antagonists of the thyroid stimulating hormone receptor (TSHR) signaling pathway - wild type cell line counter screen (AID 1259384). The essentials:
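Counter screen in untransfected Hek293: compounds (15-point titration, triplicate) plus phosphodiesterase inhibitor Ro20-1724 added after 18 h plating; 30 min RT. Intracellular cAMP via competitive d2/cryptate immunoassay, 1 h incubation.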

Assay [13] concerns the target Thyrotropin receptor (Homo sapiens) (UniProt P16473). The assay can be described thus: qHTS assay to identify small molecule antagonists of the thyroid stimulating hormone receptor (TSHR) signaling pathway (AID 1259385). Note: nearly all actives have a fitted effect of over 20% in size. In short, it runs like this:
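Antagonist mode: compound-treated TSHR-expressing HEK293 cells were stimulated with 1.5 ng/mL TSH (final) in presence of Ro20-1724 for 30 min at RT. HTRF cAMP detection after 1 h; each compound tested at 15 concentrations, triplicate.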

A short description of assay [14]: qHTS assay to identify small molecule agonists of the estrogen receptor alpha (ER-alpha) signaling pathway in the presence of an antagonist - cell viability counter screen (AID 1259386; active = well fitted curve in the direction sought with a large enough effect in the repeat runs; an effect the other way counts as inactive or inconclusive;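 note: series mostly up to about 92 µM; cells exposed to compounds for 22 h at 37 °C before the viability read; nearly all actives have a fitted effect of over 30% in size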). The essentials: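 Cell viability in VM7Luc4E2 cells (endogenous full-length ER-alpha) measured by CellTiter-Fluor fluorescence in the same wells as the luciferase screen. Cells pre-cultured 5 days in charcoal-stripped serum, then treated 22 h with compounds at 15 concentrations plus 10.0nM ICI-182,780.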

Assay [15] deals with Progesterone receptor (Homo sapiens) (UniProt P06401). The assay can be described thus: qHTS assay to identify small molecule agonists of the progesterone receptor (PR) signaling pathway (AID 1346784). Note: nearly all actives have a fitted effect of over 30% in size. In short, it runs like this:
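Using charcoal-stripped serum (2%) to limit endogenous steroids, PR-UAS-bla HEK 293T cells received compounds for 16 hr at 37C after 6 hr plating; beta-lactamase FRET fluorescence was recorded following 2 hr substrate loading at room temperature.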

Assay [16] is described as follows: qHTS assay to identify small molecule antagonists of the progesterone receptor (PR) signaling pathway - cell viability counter screen (AID 1346798; active = well fitted curve in the direction sought with a large enough effect in the repeat runs; an effect the other way counts as inactive or inconclusive; note: series mostly up to about 92 µM; nearly all actives have a fitted effect of over 50% in size). In short, it runs like this:
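ATP content as viability readout: CellTiter-Glo luminescence, 30 min room temperature, in PR-UAS-bla HEK293T cells after 16 hr compound/R5020 treatment at 37C and 5% CO2.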

Assay [17] in a line: qHTS assay to identify small molecule antagonists of the TGF-beta/Smad signaling pathway - cell viability counter screen (AID 1346824; active = well fitted curve in the direction sought with a large enough effect in the repeat runs; an effect the other way counts as inactive or inconclusive; note: nearly all actives have a fitted effect of over 50% in size). In short, it runs like this: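 Cytotoxicity counter-screen run in the same wells as the beta-lactamase Smad reporter read: CellTiter-Glo luminescence after 30 min at room temperature. HEK 293T SBE-bla cells had 5 hr compound exposure at 37 C with TGF-beta1 (0.25 ng/mL stock).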

Assay [18] addresses Thyrotropin-releasing hormone receptor (Homo sapiens) (UniProt P34981). The assay can be described thus: qHTS assay to identify small molecule antagonists of the thyrotropin-releasing hormone receptor (TRHR) signaling pathway (AID 1346877; active = well fitted inhibition curve with a large enough effect in the repeat runs, not every such curve was filed as active; note: series mostly up to about 51 µM). In short, it runs like this: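 TRHR-expressing HEK293 cells loaded with calcium dye for 2 h at 37 C; compounds pre-incubated 5 min at room temperature before TRH challenge at 1 nM final. Intracellular calcium fluorescence read kinetically for 3 min; 15 concentrations in triplicate.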

Assay [19] in a line: qHTS assay to identify small molecule antagonists of the sonic hedgehog signaling (Shh) pathway (AID 1259369). Note: nearly all actives have a fitted effect of over 45% in size. In short, it runs like this:
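NIH/3T3-derived Gli1-Luc reporter cells plated 4 h, dosed with compound, then stimulated with conditioned medium for 24 h at 37 C. Firefly luciferase luminescence read after 30 min with detection reagent at room temperature.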

Values without a mark were called inactive. Results filed as inconclusive are left out. Active and inactive are the calls of the source. Unless noted, calls come from the whole dose curve.

Chain of Progesterone receptor (Homo sapiens) (P06401 whole entry, looked up): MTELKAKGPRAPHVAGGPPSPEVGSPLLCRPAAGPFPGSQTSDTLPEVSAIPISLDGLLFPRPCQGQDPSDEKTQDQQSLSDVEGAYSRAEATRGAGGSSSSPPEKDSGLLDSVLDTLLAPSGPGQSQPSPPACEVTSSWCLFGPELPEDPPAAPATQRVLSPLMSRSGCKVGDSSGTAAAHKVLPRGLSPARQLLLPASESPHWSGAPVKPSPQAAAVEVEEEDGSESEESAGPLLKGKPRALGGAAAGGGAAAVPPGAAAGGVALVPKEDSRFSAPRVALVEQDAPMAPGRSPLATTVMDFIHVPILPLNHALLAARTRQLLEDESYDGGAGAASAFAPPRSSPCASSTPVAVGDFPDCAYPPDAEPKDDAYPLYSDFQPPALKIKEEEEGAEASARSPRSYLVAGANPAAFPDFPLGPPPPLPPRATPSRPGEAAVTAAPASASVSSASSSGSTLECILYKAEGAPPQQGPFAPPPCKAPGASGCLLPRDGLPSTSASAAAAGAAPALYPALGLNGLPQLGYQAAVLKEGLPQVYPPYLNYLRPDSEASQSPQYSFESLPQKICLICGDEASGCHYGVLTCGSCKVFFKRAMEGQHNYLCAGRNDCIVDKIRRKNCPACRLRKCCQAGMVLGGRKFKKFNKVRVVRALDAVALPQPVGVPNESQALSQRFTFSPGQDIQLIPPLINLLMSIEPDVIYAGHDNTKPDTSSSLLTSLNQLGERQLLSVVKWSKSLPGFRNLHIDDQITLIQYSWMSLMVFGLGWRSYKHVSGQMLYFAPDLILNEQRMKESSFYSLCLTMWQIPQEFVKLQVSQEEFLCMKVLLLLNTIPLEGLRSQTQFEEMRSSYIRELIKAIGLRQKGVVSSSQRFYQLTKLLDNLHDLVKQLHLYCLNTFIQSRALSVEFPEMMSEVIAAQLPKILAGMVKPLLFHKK
Chain of Estrogen receptor beta (Homo sapiens) (Q92731 whole entry, looked up): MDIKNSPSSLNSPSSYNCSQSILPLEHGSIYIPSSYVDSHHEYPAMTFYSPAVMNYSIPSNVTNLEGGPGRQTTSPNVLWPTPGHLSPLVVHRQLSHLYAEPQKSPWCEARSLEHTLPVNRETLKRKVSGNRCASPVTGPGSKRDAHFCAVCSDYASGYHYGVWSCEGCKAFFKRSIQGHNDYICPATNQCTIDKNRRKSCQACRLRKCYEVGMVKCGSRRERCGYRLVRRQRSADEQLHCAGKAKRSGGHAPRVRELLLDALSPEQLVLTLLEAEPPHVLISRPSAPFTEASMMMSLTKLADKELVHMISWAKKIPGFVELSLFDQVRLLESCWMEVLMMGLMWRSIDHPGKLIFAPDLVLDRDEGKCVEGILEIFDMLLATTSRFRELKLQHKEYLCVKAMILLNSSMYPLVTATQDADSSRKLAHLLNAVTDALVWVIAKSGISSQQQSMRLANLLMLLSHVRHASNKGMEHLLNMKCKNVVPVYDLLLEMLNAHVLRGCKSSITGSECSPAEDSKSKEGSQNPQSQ
Chain of Thyrotropin-releasing hormone receptor (Homo sapiens) (P34981 whole entry, looked up): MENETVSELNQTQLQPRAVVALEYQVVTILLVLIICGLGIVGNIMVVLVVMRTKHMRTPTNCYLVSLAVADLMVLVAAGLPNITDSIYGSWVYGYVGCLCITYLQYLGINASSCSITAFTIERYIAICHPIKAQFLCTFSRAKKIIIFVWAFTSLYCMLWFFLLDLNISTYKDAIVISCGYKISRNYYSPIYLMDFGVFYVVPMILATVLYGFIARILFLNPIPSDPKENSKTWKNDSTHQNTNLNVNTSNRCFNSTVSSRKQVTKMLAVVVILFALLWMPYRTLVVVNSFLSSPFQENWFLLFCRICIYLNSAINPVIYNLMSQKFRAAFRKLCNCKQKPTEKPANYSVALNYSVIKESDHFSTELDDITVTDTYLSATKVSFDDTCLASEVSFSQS
Chain of Thyrotropin receptor (Homo sapiens) (P16473 whole entry, looked up): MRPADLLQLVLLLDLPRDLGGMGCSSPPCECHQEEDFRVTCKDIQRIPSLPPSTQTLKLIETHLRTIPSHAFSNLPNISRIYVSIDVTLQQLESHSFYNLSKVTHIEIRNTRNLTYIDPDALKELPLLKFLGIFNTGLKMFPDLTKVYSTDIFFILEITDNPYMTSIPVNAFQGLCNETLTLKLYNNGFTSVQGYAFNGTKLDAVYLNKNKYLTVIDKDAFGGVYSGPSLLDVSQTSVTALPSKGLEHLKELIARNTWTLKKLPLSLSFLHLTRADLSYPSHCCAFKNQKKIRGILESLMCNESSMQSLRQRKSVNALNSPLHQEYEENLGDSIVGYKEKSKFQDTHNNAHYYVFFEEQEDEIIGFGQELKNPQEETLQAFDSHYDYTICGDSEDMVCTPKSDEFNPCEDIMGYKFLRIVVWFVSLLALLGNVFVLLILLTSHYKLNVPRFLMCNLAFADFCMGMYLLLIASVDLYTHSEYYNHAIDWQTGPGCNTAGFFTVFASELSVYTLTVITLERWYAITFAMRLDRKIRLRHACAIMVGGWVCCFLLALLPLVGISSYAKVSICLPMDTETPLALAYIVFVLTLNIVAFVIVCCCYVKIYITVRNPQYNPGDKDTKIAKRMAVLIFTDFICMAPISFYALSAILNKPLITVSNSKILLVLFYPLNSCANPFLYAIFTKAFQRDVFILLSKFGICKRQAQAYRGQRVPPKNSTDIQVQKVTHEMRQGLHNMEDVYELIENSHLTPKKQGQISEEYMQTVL
Chain of Estrogen receptor (Homo sapiens) (P03372 whole entry, looked up): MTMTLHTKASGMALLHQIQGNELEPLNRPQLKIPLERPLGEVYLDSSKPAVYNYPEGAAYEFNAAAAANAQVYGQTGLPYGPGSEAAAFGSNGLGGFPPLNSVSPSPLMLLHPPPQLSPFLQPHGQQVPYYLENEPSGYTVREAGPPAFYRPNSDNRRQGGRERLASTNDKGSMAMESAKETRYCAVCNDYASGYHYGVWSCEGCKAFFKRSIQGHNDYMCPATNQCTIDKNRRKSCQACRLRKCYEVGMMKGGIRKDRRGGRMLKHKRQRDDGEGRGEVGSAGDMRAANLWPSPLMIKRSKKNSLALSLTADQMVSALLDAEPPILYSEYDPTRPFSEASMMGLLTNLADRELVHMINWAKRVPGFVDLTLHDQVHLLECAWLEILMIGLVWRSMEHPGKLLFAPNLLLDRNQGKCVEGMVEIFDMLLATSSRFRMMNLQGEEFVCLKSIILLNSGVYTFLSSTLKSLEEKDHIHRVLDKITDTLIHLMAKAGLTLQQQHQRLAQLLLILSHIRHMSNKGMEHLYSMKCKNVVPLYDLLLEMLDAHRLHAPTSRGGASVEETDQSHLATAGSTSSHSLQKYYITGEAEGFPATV

In the case of `C=C(C)[C@H]1CC=C(C)CC1`, the Potency result in [1], in assay [2], in assay [3], in assay [4], in assay [5] and in assay [6] was “inactive” throughout. The compound was called inactive in assay [7] and in [8].

For the compound `Nc1ccn(C2CO[C@H](CO)O2)c(=O)n1` (some centres not stated), the Potency entry in assay [1], in [10], in assay [2], in assay [3], in [11] and in assay [4] was “inactive” each time. In addition, the Potency entry in assay [13], in assay [15], in assay [5], in assay [16] and in assay [6] was “inactive” throughout. Moreover, the outcome in assay [9], in assay [12], in [14], in assay [17], in [7] and in [8] was inactive.

Turning to `NC(=O)c1ncn([C@@H]2O[C@H](CO)[C@@H](O)[C@H]2O)c1O`, the Potency result in assay [1], in [10], in assay [2], in [3], in assay [11] and in assay [4] was “inactive” each time. Further, the Potency result in assay [13], in assay [15], in [5], in assay [16] and in [6] was “inactive” in each case. Further, the compound was called inactive in assay [9], in assay [12], in [17], in assay [8] and in assay [18].

For the compound `CCCCC1CCCCC(=O)O1` (configuration not stated), the Potency entry in assay [1], in assay [19], in [2], in assay [4], in [13] and in assay [15] was “inactive” in each case. Moreover, the Potency result in assay [5], in assay [16] and in [6] was “inactive” in each case. Moreover, the outcome in [12], in [8] and in assay [18] was inactive.

As to `CCCCc1ccc(N)cc1`, the Potency result in assay [1], in [10], in assay [2], in [3], in assay [4] and in assay [13] was “inactive” in each case. Also, the Potency result in assay [15], in [5], in [16] and in assay [6] was “inactive” each time. Also, the compound was called inactive in assay [9], in assay [12], in assay [17], in [7] and in [8].

With `CC(=O)O[C@H](CC(=O)[O-])C[N+](C)(C)C`, the Potency result in assay [1], in assay [2], in assay [3], in assay [11], in assay [4] and in assay [13] was “inactive” each time. For the same compound, the Potency entry in assay [5], in [16] and in assay [6] was “inactive” in each case. In addition, the compound was classed as inactive in assay [12], in [14], in assay [17], in assay [7], in assay [8] and in assay [18].

Turning to `CN(C)CCOC(c1ccc(Cl)cc1)c1ccccn1` (configuration not stated), the Potency entry in assay [1], in assay [2], in assay [3], in assay [11], in assay [4] and in assay [13] was “inactive” each time. Also, the Potency result in [15], in assay [5], in [16] and in assay [6] was “inactive” throughout. For the same compound, the call in [12], in assay [14], in assay [8] and in assay [18] was inactive.

Consider `CN(C)C(=O)C(CCN1CCC(O)(c2ccc(Cl)cc2)CC1)(c1ccccc1)c1ccccc1`, for which the Potency entry in assay [1], in assay [4], in [15], in assay [16] and in assay [6] was “inactive” in each case. Also, the result in [9], in [17], in [7] and in assay [18] was inactive. The Potency in assay [2] is 29.8 µM (active).
